Compounds with a hit are over-represented: about 12% of the library has one in this group of screens.
BAZ2B block = blocks human BAZ2B; Potency, µM (titrated, usually from 114 µM), inactives show at the highest dose activity change, negative = inhibition, most hits filed as inhibitors; 360,000 tested, 4.4% active; Q9UIF8; AID 504333; AlphaScreen BAZ2B-H3K14Ac peptide displacement; further: on the % scale 0 is the no-effect control and ±100 the full control effect; nearly all actives have a fitted effect of over 60% in size
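BAZ2B (50 nM) with biotin-H3(5-23)K14Ac peptide (50 nM) in PBS pH 7.4, 0.01% Tween-20, preformed 30 min, then compound 30 min at room temperature; top concentration 110uM. AlphaScreen streptavidin donor/nickel chelate acceptor beads (10 ug/mL final), 20 min dark, signal read.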
Sfp PPTase inh = Sfp phosphopantetheinyl transferase inhibition; Q9F4F7; Biochemical Sfp PPTase activity, qHTS; Potency, µM, inactives show largest response in the series, negative = inhibition, most hits filed as inhibitors; 310,000 tested, 3.5% active;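 further: the enzyme is Sfp with the accession as filed and its product quenches rhodamine fluorescence; 0% = enzyme reaction without inhibitor and -100% = no enzyme wells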
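Fluorescence-quenching assay: 15 nM Sfp-PPTase preincubated 15 min at room temperature with compound, then 5 uM rhodamine-CoA and 12.5 uM BHQ-2-labelled YbbR peptide added. Fluorescence (ex 525/em 598 nm) read at start and after 30 min; difference gives rate.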
G9a inh = blocks human histone lysine methyltransferase G9a; 350,000 tested, 8.8% active; AID 504332; Q96KQ7; G9a H3K9 monomethylation, AlphaScreen, 2 h; Potency, µM (top dose mostly 102 µM), for the others: at the top dose activity, negative = inhibition, hits mostly inhibitors; further: on the % scale 0 is the no-effect control and ±100 the full control effect; nearly all actives have a fitted effect of over 75% in size
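Using a bead-based AlphaScreen, monomethylated H3K9 product from 2 h room-temperature reactions (G9a 20 nM, peptide 500 nM, SAM 20 uM) was detected with 0.5 ug/mL rabbit anti-H3K9me1 antibody.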
HP1b binding inh = inhibitors of HP1-beta chromodomain binding to methylated histone tails | AID 540317 | P83916 | Potency, µM (titrated, usually from 114 µM), without a hit: at the highest dose activity change, negative = inhibition, most hits filed as inhibitors | AlphaScreen HP1-beta / biotin-H3K9me3 peptide binding | 390,000 tested, 0.56% active; further: nearly all actives have a fitted effect of over 70% in size
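HP1-beta protein (50 nM final) preincubated 30 min at room temperature with biotinylated H3(1-18)K9me3 peptide (50 nM) in PBS pH 7.4, 0.01% Tween-20, then compound added for 30 min. AlphaScreen streptavidin donor/nickel chelate acceptor beads (10 ug/mL final), 30 min dark, luminescence read.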
JMJD2A Tudor = inhibitors of human JMJD2A Tudor domain. O75164. AlphaScreen JMJD2A-Tudor / H3K4me3 peptide binding. Potency, µM (doses to about 114 µM), for the others: at the highest dose activity change, negative = inhibition, actives largely listed as inhibitors. 390,000 tested, 4.4% active. AID 504339; further: on the % scale 0 is the no-effect control and ±100 the full control effect; nearly all actives have a fitted effect of over 50% in size
Target sequence (O75164 whole entry, looked up, the tested form may be a part): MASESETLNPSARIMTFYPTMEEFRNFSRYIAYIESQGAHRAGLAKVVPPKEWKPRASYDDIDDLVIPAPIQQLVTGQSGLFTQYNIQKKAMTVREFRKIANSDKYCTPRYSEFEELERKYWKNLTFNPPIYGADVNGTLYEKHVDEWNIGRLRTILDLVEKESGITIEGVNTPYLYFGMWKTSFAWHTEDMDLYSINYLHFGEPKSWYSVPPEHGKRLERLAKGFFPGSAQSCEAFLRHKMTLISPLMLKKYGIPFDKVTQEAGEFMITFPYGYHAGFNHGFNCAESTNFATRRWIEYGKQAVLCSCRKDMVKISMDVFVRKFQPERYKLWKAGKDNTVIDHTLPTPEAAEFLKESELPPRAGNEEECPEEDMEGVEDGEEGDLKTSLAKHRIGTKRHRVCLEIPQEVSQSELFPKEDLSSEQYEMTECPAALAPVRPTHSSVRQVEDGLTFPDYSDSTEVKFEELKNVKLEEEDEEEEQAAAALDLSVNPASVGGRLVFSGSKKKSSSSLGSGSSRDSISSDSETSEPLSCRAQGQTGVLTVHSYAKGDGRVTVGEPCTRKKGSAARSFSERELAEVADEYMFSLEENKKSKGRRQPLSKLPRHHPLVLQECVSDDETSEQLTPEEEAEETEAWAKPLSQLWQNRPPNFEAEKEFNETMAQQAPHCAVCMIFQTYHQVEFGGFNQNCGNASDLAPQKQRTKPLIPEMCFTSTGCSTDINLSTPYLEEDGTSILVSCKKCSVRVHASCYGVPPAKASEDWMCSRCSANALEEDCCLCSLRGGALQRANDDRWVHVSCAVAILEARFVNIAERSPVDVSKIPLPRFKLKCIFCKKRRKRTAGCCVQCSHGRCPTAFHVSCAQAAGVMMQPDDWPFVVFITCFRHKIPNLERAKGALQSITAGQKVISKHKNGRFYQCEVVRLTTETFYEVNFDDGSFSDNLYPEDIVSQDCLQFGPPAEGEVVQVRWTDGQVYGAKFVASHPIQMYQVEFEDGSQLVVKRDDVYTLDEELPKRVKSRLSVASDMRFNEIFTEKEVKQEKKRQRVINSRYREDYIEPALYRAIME
PLK1 PBD block = blocks phosphopeptide binding to human PLK1 polo-box domain. P53350. AID 720504. 360,000 tested, 2.8% active. Plk1 PBD binding of FITC phosphopeptide, fluorescence polarization. Potency, µM, for inactives: max response, negative = inhibition, usual class: inhibitors; further: series mostly up to about 57 µM; on the % scale 0 is the no-effect control and ±100 the full control effect; nearly all actives have a fitted effect of over 65% in size
Active calls of the source: *; [ ] = remark or other dose. The call rests on the fitted dose curve; in most records, active means well fitted curve in the direction sought with a large enough effect; inconclusive means small, poorly fitted or top-dose-only effect, or another doubt; inactive means no such curve, though single readings can be large; an effect the other way counts as inactive or inconclusive. Potency means the concentration at half of the fitted maximal effect.

For CCOC(=S)SSC(=S)OCC the results were Sfp PPTase inh 5.6µM* and G9a inh inconclusive.
CCOc1ccc(CN(CCc2ccc3c(c2)OCO3)Cc2ccc(C)cc2)cc1 was read as BAZ2B block inconclusive, G9a inh inconclusive, HP1b binding inh inconclusive and JMJD2A Tudor 6.3µM*.
Screening CC12CN3CC(C)(CN(C1)P3(=O)Oc1ccccc1)C2=O (configuration not stated) returned BAZ2B block -6%, Sfp PPTase inh -1%, G9a inh 40µM*, HP1b binding inh 2%, JMJD2A Tudor -33% and PLK1 PBD block 3%.
OCC(O)[C@H]1O[C@@H]2O[C@H](C(Cl)(Cl)Cl)O[C@@H]2[C@H]1O (some centres not stated) was read as Sfp PPTase inh 6% and G9a inh inconclusive.
For Cn1c2c(c3ccccc31)CCNCC2 the results were Sfp PPTase inh 3%.
COC(=O)C1(C)C=C2C(=C(C)C(=O)C2C)CN1 (configuration not stated) was read as Sfp PPTase inh 7%.
`CCC1(CC)C(=O)NC(=O)N(C)C1=O` gave Sfp PPTase inh 14% and G9a inh 12%[12.7 µM].
CCN1CCN(c2ccc(N)cc2)CC1 was read as BAZ2B block -18%, Sfp PPTase inh 5%, G9a inh 40µM*, HP1b binding inh 3%, JMJD2A Tudor -28% and PLK1 PBD block 0%.
CCOP1(=S)Oc2cc3c(cc2C(C(=O)OC)(C(F)(F)F)O1)OCO3 (configuration not stated) was read as BAZ2B block -33%, Sfp PPTase inh 25µM*, G9a inh inconclusive, HP1b binding inh inconclusive, JMJD2A Tudor inconclusive and PLK1 PBD block 24µM*.
For CC(CCC(=O)O)C1CCC2C3C(=O)CC4CC(=O)CC[C@@]4(C)C3CC(=O)[C@]12C (some centres not stated) the results were Sfp PPTase inh 8% and G9a inh -6%[2.33 µM].
Screening C/C=C(\C)C(=O)OC1C(C)=C2C(C1OC(=O)CCCCC)C(C)(OC(C)=O)CC(OC(=O)CCC)C1(O)C2OC(=O)C1(C)O (configuration not stated) returned BAZ2B block 56µM*, Sfp PPTase inh 28% and G9a inh inconclusive.
CCCOP(=O)(OCCC)C(Nc1ccc(C(C)C)cc1)c1ccc([N+](=O)[O-])cc1 (configuration not stated) was read as BAZ2B block 56µM*, Sfp PPTase inh -11%, G9a inh inconclusive, HP1b binding inh -23%, JMJD2A Tudor inconclusive and PLK1 PBD block 2%.
`COCCNC(=O)Cn1cc(C=C2C(=O)NC(=O)NC2=O)c2ccccc21` gave BAZ2B block -3%, Sfp PPTase inh 15%, G9a inh 6%, HP1b binding inh 38%, JMJD2A Tudor -6% and PLK1 PBD block 6.7µM*.
For Cc1ccc(OP2(=O)Nc3cc(C)c(C)cc3S2)cc1 (configuration not stated) the results were HP1b binding inh -7%[57 µM], JMJD2A Tudor 1.3µM* and PLK1 PBD block 1.7µM*.
CN1CCCC1c1cccnc1 (configuration not stated) was read as Sfp PPTase inh 18%, HP1b binding inh 13%, JMJD2A Tudor -23% and PLK1 PBD block -1%.
`Nc1c(C(=O)Nc2ccc(F)c(Cl)c2)sc2nc3c(cc12)N1CCC3CC1` gave BAZ2B block -17%, G9a inh 8.9µM*, HP1b binding inh 63% and JMJD2A Tudor inconclusive.
`CC(C)(O)[C@H]1O[C@H]2CC[C@@]3(C)[C@@](O)(CC[C@H]4Cc5c([nH]c6ccccc56)[C@@]43C)C2=CC1=O` gave BAZ2B block inconclusive, Sfp PPTase inh 11%, G9a inh 32µM*, HP1b binding inh -14%, JMJD2A Tudor inconclusive and PLK1 PBD block -22%.
`Cn1c(=O)c2c(nc(N/N=C/c3c(O)n(-c4ccccc4)c(=S)[nH]c3=O)n2C)n(C)c1=O` gave BAZ2B block -11%, Sfp PPTase inh 79µM*, G9a inh -6%[59 µM], HP1b binding inh -2%, JMJD2A Tudor inconclusive and PLK1 PBD block 1%.
`Cc1cc(SCc2sc(-c3ccc(C(F)(F)F)c(F)c3)nc2C)ccc1OCC(=O)O` gave Sfp PPTase inh -21%.
Screening Clc1ccc(N2CC3CCC(C2)N3)nn1 returned G9a inh 24µM*.
`N[C@H](CCP(=O)(O)O)C(=O)O` gave Sfp PPTase inh -25%.
For COc1ccc(CC2(CCc3ccccn3)C(=O)NC(=O)N(c3ccccc3C)C2=O)cc1OC (configuration not stated) the results were BAZ2B block -8%, Sfp PPTase inh -2%, G9a inh 4%[12.7 µM], HP1b binding inh 25%, JMJD2A Tudor -10% and PLK1 PBD block 0%.
O=C1NC(=O)N(Cc2ccccc2Cl)C(=O)/C1=C/N1CCOCC1 was read as BAZ2B block -2%, Sfp PPTase inh 10µM*, G9a inh inconclusive, HP1b binding inh 39%, JMJD2A Tudor -13% and PLK1 PBD block inconclusive.
For Cn1c(O)c(C(=O)c2ccccc2Cl)c(=O)n(C)c1=O the results were Sfp PPTase inh -24%, G9a inh inconclusive, HP1b binding inh 18%, JMJD2A Tudor 89µM* and PLK1 PBD block -6%.
`COc1cc2c3cc1Oc1c(OC)c(OC)cc4c1[C@H](Cc1ccc(cc1)Oc1cc(ccc1O)C[C@H]3N(C)CC2)N(C)CC4` gave HP1b binding inh -12%, JMJD2A Tudor inconclusive and PLK1 PBD block -6%.
For CCOP(=S)(OCC)Oc1nc(Cl)c(Cl)cc1Cl the results were BAZ2B block 108%, Sfp PPTase inh 35µM*, G9a inh -3%[0.501 µM], HP1b binding inh 93%, JMJD2A Tudor 77% and PLK1 PBD block 30µM*.
`O=C(NCCCN1CCCC1)c1ccc2c(c1)N(Cc1cccc(Cl)c1)C(=O)c1ccccc1S2=O` (configuration not stated) gave BAZ2B block -11%[57.1 µM], Sfp PPTase inh -7%, G9a inh 40µM*, HP1b binding inh 19%, JMJD2A Tudor -20% and PLK1 PBD block -2%.
For CC/C=C\C/C=C\C/C=C\C/C=C\C/C=C\CCCC(=O)NCC(=O)O the results were Sfp PPTase inh 10%.
For COC(=O)[C@@]1(O)C[C@@H]2O[C@@]1(C)n1c3ccccc3c3c4c(c5c6ccccc6n2c5c31)C(=O)NC4 the results were Sfp PPTase inh -3%.

Screens deposited in PubChem BioAssay by National Center for Advancing Translational Sciences (NCATS).
